Screening data as filed in PubChem.
The list is not random: actives were taken first. Their share in the collection is about 2.1%.
PrPC surface inh – inhibitors of human cell surface prion protein PrPC, primary screen, cell-based, TR-FRET. Major prion protein (Homo sapiens), P04156. TR-FRET read-out. inhibition, % at 13.8 µM. 370,000 tested, 0.43% active. AID 720596, 2013; in the data active = inhibition above about 24%
RN4220 kill – growth inhibition of S. aureus RN4220, primary screen, OD600 | AID 1259311, 2017 | inhibition, % (no concentration beside the values) | 330,000 tested, 0.33% active | 16 h; in the data active = inhibition above about 85%
Sa ugtP lethal – growth inhibition of ugtP-null S. aureus, primary screen, RN4220 ugtP deletion, OD600. 16 h. 330,000 tested, 0.54% active. growth inhibition, % (test concentration not listed). AID 1259309, 2017; in the data active = growth inhibition above about 68%
PrP 5UTR inh – inhibition of PrP 5' UTR reporter expression; cell-based PrP 5' UTR mRNA reporter, plate reader; inhibition, % (concentration not given with the values); 340,000 tested, 0.35% active; AID 488862, 2010; in the data active = inhibition above about 52%
PfHsp40 yeast – rescue of yeast from PfHsp40 toxicity, primary screen, S. cerevisiae, ATP luminescence | S. cerevisiae expressing PfHsp40, growth rescue | growth rescue, % at 12.5 µM | 340,000 tested, 0.68% active | AID 504582, 2011; in the data active = growth rescue above about 28%, passing the limit was not always enough;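 note: yeast W303a lacking pdr1 and pdr3 grown in galactose medium; growth measured after three days at 30 °C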
CCHF vOTU inh-1 – CCHFV vOTU protease inhibitors, primary screen, biochemical, Pep-AMC substrate, fluorescence; Crimean-Congo hemorrhagic fever virus L polyprotein viral ovarian tumor (vOTU) protease …; inhibition, % at 11.5 µM; 370,000 tested, 0.55% active; AID 651958, 2012
CCHF vOTU inh-2 – CCHFV vOTU protease inhibitors, confirmation, biochemical, Pep-AMC substrate, fluorescence. shares compounds with CCHF vOTU inh-1. Recombinant CCHFV vOTU. inhibition, % at 11.5 µM. 1,900 tested, 17% active. AID 686976, 2013
Hits are given with their value; 0 = inactive; - = not tested or not shown. Cut-off read from the data, not from the text of the source, unless noted: active = inhibition above about 30%; inactive = the rest.

SMILES | PrPC surface inh | RN4220 kill | Sa ugtP lethal | PrP 5UTR inh | PfHsp40 yeast | CCHF vOTU inh-1 | CCHF vOTU inh-2
Cc1ccc(SCC(=O)OCC(=O)NC2CCCCCCC2)cc1 | 0 | 0 | 0 | 0 | 0 | 30 | 0
COc1cc(NC(C)CCCN)c2ncccc2c1Oc1ccccc1 (stereo not drawn) | 0 | 0 | 0 | 0 | 0 | 29.9 | 0
CC(=O)Nc1ccc2nc(NC(=O)c3cccs3)sc2c1 | 0 | 0 | 0 | 0 | 0 | 0 | -
CCCN(C(=O)c1cn(CCC)c2ccccc12)c1ccc(Oc2cccnc2)cc1 | 0 | - | - | - | - | 38 | 0
CCn1c(COc2ccc3ccccc3c2C)nnc1SCC(=O)Nc1cccc(C(=O)O)c1 | 0 | 0 | 0 | 0 | 0 | 32.9 | 0
Cc1ccccc1Cn1nc(C)c(NC(=O)c2cc(CC(C)C)on2)c1C | 0 | 0 | 0 | 0 | 0 | 0 | -
C=CCN=C1NC(c2cccc(Cl)c2)C(C(=O)OC)=C(C)N1Cc1cccc(C(F)(F)F)c1 (stereo not drawn) | 0 | - | - | - | - | 30 | 0
COc1cccc2c1C(=O)c1c(O)c3c(c(O)c1C2=O)CC(O)(C(C)=O)CC3OC1CC(O)C(O)C(C)O1 (stereo not drawn) | 0 | - | - | 0 | 0 | 0 | -
CC(=O)N1CCN(c2ccc(NC(=O)C=Cc3ccccc3)cc2)CC1 | - | 0 | 0 | - | - | - | -
c1cnc(SCCOc2cccc3ccccc23)nc1 | 0 | 0 | 0 | 0 | 0 | 0 | -
Nc1c(C(=O)NCCCc2ccccc2)c2nc3ccccc3nc2n1Cc1cccs1 | 0 | 0 | 0 | 0 | 0 | 109 | 0
O=C(CCCC(=O)NC1CCCC1)NC1CCCC1 | 0 | 0 | 0 | 0 | 0 | 31 | 0
CCCNC(=O)C(=O)NN=Cc1ccc(OCc2ccccc2)cc1 | - | 0 | 0 | - | - | - | -
COc1cccc(NC(=O)/C=C/c2ccc(S(=O)(=O)N3CCOCC3)cc2)c1 | 0 | 0 | 0 | 0 | 0 | 30 | 0
O=C(CSCc1ccc(Cl)cc1)Nc1ccc(-c2nnc(-c3ccccc3)o2)cc1 | 0 | - | - | 0 | 0 | 32 | 0
CCCc1c(C(=O)Nc2ccc(N3CCOCC3)cc2)cnn1-c1ccccc1 | 0 | 0 | 0 | 0 | 0 | 0 | -
COc1cc(/C=C/c2ccc3c(Br)cc(Br)c(O)c3n2)ccc1O | 0 | 99 | 100 | 0 | 0 | 35 | 0
CCCCn1c(N)c(N(CC)C(=O)c2ccccc2F)c(=O)[nH]c1=O | 0 | 0 | 0 | 0 | 0 | 33 | 0
O=c1c(=Nc2ccccc2O)c(=O)c2ccccc12 | 0 | - | - | 0 | 0 | 49.0 | 0
CCn1c(SCC(=O)N2c3ccccc3Sc3ccccc32)nnc1-c1ccco1 | 0 | 0 | 0 | 0 | 0 | 0 | -
CC(=O)Nc1ccc(NC(=O)c2ccc(S(=O)(=O)N3CCCCCC3)cc2)cc1 | 0 | - | - | - | - | 43 | 0
CCC(C)C(N)c1cn(C(CCCCN)C(=O)N2CCNCC2)nn1 (stereo not drawn) | - | 0 | 0 | - | - | - | -
O=C(NC1CCCCC1)C(c1ccnc2ccccc12)n1c(=O)c(-c2ccco2)nc2ccccc21 (stereo not drawn) | 0 | - | - | - | - | 33 | 0
CC1(C)CCC(C)(C)c2cc(NC(=O)c3ccc(C(=O)O)cc3)ccc21 | 0 | - | - | - | - | 0 | -
COc1ccc(C(=O)NCCS(=O)(=O)N2CCCC2)cc1 | 0 | - | - | 0 | 0 | 46 | 0
SMILES | PrPC surface inh | RN4220 kill | Sa ugtP lethal | PrP 5UTR inh | PfHsp40 yeast | CCHF vOTU inh-1 | CCHF vOTU inh-2
COc1ccc(NC(=O)CCSc2ccc(C)cc2)cc1 | 0 | 0 | 0 | 0 | 0 | 0 | -
CCCCC(CC)C(=O)Oc1ccc(O)c(C(C)(C)C)c1 (stereo not drawn) | 0 | - | - | 0 | 0 | 31 | 0
Cn1c(NC2CCCCC2)cc(=O)n(C)c1=O | 0 | 0 | 0 | 0 | 0 | 0 | -
CC1C=C(C(=O)N2CCN(Cc3ccccc3)CC2)OC(OCc2ccc(CO)cc2)C1 (stereo not drawn) | - | 0 | 0 | - | - | - | -
COc1ccccc1NC(=O)c1ccc(Cl)c(S(=O)(=O)NCc2ccco2)c1 | 0 | 0 | 0 | 0 | 0 | 33 | 0
CCOC(=O)[C@]12CCCC=C1N(Cc1ccc(Cl)cc1Cl)C(=O)[C@H](CC(=O)NCCc1ccccc1OC)C2 | 0 | - | - | - | - | 30 | 0
COc1cc(C(=O)NNC(=S)NC(=O)c2ccc(Cl)cc2)cc(OC)c1OC | 0 | 0 | 0 | 0 | 0 | 30 | 0
C=CCN(c1ccccc1)S(=O)(=O)c1cccc(C(=O)Nc2nnc(SCC)s2)c1 | 0 | 0 | 0 | 0 | 0 | 0 | -
CCCCOCCCNC(=O)C[C@H]1C[C@@]2(C(=O)OC)C(=C[C@H](C(C)C)O[C@@H]2C2CC2)N(CCC2=CCCCC2)C1=O | 0 | - | - | - | - | 39.4 | 0
Cc1cccc(OCC(=O)Nc2cc(NC(=O)COc3cccc(C)c3C)cc(C(=O)O)c2)c1C | 0 | 0 | 0 | 0 | 0 | 0 | -
COc1cccc(NC(=O)COC(=O)CCSc2ccccc2)c1 | 0 | 0 | 0 | 0 | 0 | 0 | -
C=CCOc1c(Cl)cc(CNc2ccc(N(C)C)cc2)cc1OC | 0 | 0 | 0 | 0 | 0 | 69 | 0
CCOC(=O)c1c(C)[nH]c(C(=O)CN(C)CC(=O)Nc2ccccc2C(F)(F)F)c1C | 0 | 0 | 0 | 0 | 0 | 31 | 0
Nc1ccc(N2CCN(c3ccc(F)cc3)CC2)cc1 | 0 | 0 | 0 | 0 | 0 | 0 | -
O=C1c2ccccc2-c2onc3ccc(NCc4ccco4)c1c23 | - | 0 | 0 | 0 | 0 | - | -
CN1CCN(C(=O)C2=CC(C3CCCCC3)CC(OCCCCO)O2)CC1 (stereo not drawn) | - | 0 | 0 | - | - | - | -
COc1ccc(OC)c(C=NNC(=O)Cn2ccnc2C)c1 | - | 0 | 0 | - | - | - | -
COc1cc(NCc2ccccc2)c2ncn(C(C)C)c2c1 | 0 | 0 | 0 | 0 | 0 | 0 | -
O=C1NC(Cc2ccccc2)c2nc3cc(F)c(F)cc3c(=O)n2-c2cc3ccccc3cc21 (stereo not drawn) | 0 | - | - | - | - | 0 | -
Cc1ccc(C=NNC(=O)c2cc(C3CC3)nc3ccccc23)o1 | - | 0 | 0 | - | - | - | -
CCCCCn1c2c(c(=N)c3ccccc31)CCC2 | 0 | 0 | 0 | 0 | 0 | 0 | -
CCOP(=O)(OCC)C(Nc1cccc(C(F)(F)F)c1)c1ccc(C)cc1 (stereo not drawn) | 0 | 0 | 0 | 0 | 0 | 30 | 0
CC(C)(C)c1ccccc1NC(=O)Nc1nc(C(N)Cc2ccc(F)cc2)cs1 (stereo not drawn) | 0 | - | - | - | - | 30 | 0
CC12CCC(C(=NO)C1=NO)C2(C)C (stereo not drawn) | 0 | 0 | 0 | 0 | 0 | 0 | -
Cc1cc(C)c2nc(N3C(=O)C(O)=C(C(=O)c4ccco4)C3c3cccc(O)c3)sc2c1 (stereo not drawn) | 0 | 0 | 88 | 0 | 0 | 36 | 0
CCN(CC)CCCN1C(=O)C(=O)/C(=C(/O)c2ccccc2)C1c1cc(OC)ccc1OC (stereo not drawn) | 0 | - | - | 0 | 0 | 53.8 | 0
COC(=O)[C@]12C[C@H](CC(=O)NCc3cccc(C(F)(F)F)c3)C(=O)N(Cc3ccco3)C1=C[C@H](C(C)C)O[C@@H]2C1CC1 | 0 | - | - | - | - | 31 | 0
COc1ccc(/C=C2\C(=O)NC(=O)c3ccccc32)cc1OC | 0 | - | - | 0 | 0 | 108 | 103
